KDM5B inh: Primary screen for KDM5B Histone Demethylases FDH-coupled qHTS; 220,000 compounds, 2.6% hits; AID 1347165, 2019; Lysine-specific demethylase 5B (Homo sapiens), Q9UGL1; KDM5B demethylase, FDH-coupled NADH fluorescence (FDH is formaldehyde dehydrogenase); Potency, µM (titrated, usually from 57.7 µM), hits mostly inhibitors; active = well fitted inhibition curve with a large enough effect; inconclusive = small, poorly fitted or top-dose-only effect; inactive = no such curve, though single readings can be large or run the other way; also: nearly all actives have a fitted effect of over 70% in size
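qHTS format, multiple compound concentrations. Buffer 50 mM HEPES pH 7.5/0.01% Tween-20; 200 nM KDM5BΔAP final; 10 min compound preincubation; substrate-mix levels 12.5 µM peptide, 25 µM α-KG, 0.25 mM NAD⁺; 30 min RT; ΔRFU.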
IP6K1 inh: Primary qHTS assay for small molecule inhibitors of Inositol hexaphosphate kinase 1 (IP6K1). activity change, % (series mostly up to about 58 µM). IP6K1 kinase, ADP-Glo luminescence, 2 h; hits give low values. 140,000 compounds, 0.81% hits. Inositol hexakisphosphate kinase 1 (Homo sapiens), Q92551. AID 1645851, 2021; in the data active = activity change below about -25%
Target sequence (Q92551 whole entry, looked up): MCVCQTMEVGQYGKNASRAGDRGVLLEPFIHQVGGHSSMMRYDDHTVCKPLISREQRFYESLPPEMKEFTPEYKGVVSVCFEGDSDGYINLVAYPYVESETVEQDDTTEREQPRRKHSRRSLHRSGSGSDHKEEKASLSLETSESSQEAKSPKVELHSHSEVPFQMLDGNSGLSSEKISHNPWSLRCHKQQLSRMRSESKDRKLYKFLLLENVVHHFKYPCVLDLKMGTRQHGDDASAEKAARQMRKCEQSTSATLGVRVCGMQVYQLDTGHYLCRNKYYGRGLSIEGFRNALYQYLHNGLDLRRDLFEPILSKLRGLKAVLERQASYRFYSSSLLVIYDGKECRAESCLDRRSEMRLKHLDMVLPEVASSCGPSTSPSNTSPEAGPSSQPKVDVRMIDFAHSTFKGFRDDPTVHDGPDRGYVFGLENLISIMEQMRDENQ
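ADP-Glo luminescence measures ADP made by human IP6K1 during a 2 h RT reaction with ATP/IP6 (mix at 1.3 mM/130 uM); top library doses 57.5 and 19.1 uM final.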
Of the large screens only hits and unclear results are named; the others gave an inactive call; ! = not confirmed by another sample. Hits are enriched below; roughly 2.7% of the tested compounds scored in any of these assays.

Cc1ccc(S(=O)(=O)Nc2nc3ccccc3nc2Nc2cccc(C(=O)O)c2)c(C)c1	none (no result: IP6K1 inh)
CCCS(=O)(=O)c1nc(S(=O)(=O)c2ccc(C)cc2)c(NC(C)CC)s1 (stereo unspecified)	none (no result: IP6K1 inh)
CCCCCCCOc1ccc(S(=O)(=O)c2ccc(OCCCCCCC)cc2)cc1	none (no result: IP6K1 inh)
Cc1cc(C[C@@H]2COC[C@@H]2NC(=O)c2cnn3cc(CCO)cnc23)on1	KDM5B inh 28µM
COc1ccccc1C(=O)NC1CCN(Cc2cccc(-c3cccs3)c2)CC1	none (no result: KDM5B inh)
O=c1c2nc(N3CCC(c4ccccc4)CC3)ccc2ncn1-c1cccnc1	KDM5B inh 35µM
CCN(CC)c1cc(CCC(=O)N2CCN(c3ccc(Cl)cc3)CC2)ccn1	KDM5B inh inconclusive
OCC1CN(c2ncccn2)CC12CCN(Cc1cc(Cl)ccc1F)CC2 (stereo unspecified)	KDM5B inh 25µM
CCN(CC)c1cc(CCC(=O)N2CCN(c3cccc(OC)c3)CC2)ccn1	KDM5B inh inconclusive
CO[C@H]1CN(C2CCN(C(=O)CC3CCCCC3)CC2)[C@H]1c1cccnc1	none (no result: KDM5B inh)
CC(C)NC(=O)C1CCCCN1Cc1ccc(-c2ccsc2)cc1 (stereo unspecified)	none (no result: KDM5B inh)
CC(=O)c1c(C)[nH]c(-c2csc(CC(=O)Nc3ccc(C)cc3C)n2)c1C	none (no result: IP6K1 inh)
CCC(=O)Nc1cc(C(=O)NCC(C)C)c2ccc(C)nc2c1	KDM5B inh 22.4µM
COc1ccccc1-c1nc(-c2cc3ccccc3nc2OC)no1	none (no result: IP6K1 inh)
CCN(CCn1cccn1)C(=O)c1ccc2nc(-c3ccc(F)cc3)cn2c1	KDM5B inh 25µM
Cn1cc(-c2cnc(Nc3cccc(C(F)(F)F)c3)c3c2CCO3)cn1	KDM5B inh 35µM
Cc1noc(C)c1C(=O)NCc1ccnc(OC2CCCCC2)c1	none (no result: IP6K1 inh)
COc1cccc(CN2CCC3(CC2)CN(c2ncccn2)CC3CO)n1 (stereo unspecified)	KDM5B inh 22µM
CN(C)c1cccc(C(=O)NC2CCN(c3cc(-c4ccc(Cl)cc4)[nH]n3)CC2)c1	KDM5B inh 31.6µM
COCCCNC(=O)C1(C)CN(C)Cc2ccc(NCc3ccccc3)nc21 (stereo unspecified)	KDM5B inh 32µM
CC(C)NC(=O)N1CC2ON=C(C(=O)N(C)C)C2C1 (stereo unspecified)	none
COc1cccc(-c2nc(-c3nnn4c3COC(c3ccccc3Cl)C4)no2)c1OC (stereo unspecified)	KDM5B inh 14.1µM
COc1ccc(-c2cc(C(=O)NC3CCOCC3)c3cnn(C)c3n2)cc1	none (no result: KDM5B inh)
COc1cccc(-c2cccc(C(=O)N3CCCC3C(=O)NCCCc3ccccc3)c2)c1 (stereo unspecified)	none (no result: KDM5B inh)
CCN(CC)C(=S)SCC(=O)NC(=O)NC1CCCCC1	none (no result: IP6K1 inh)
Cc1ccc(-c2cc(=O)c3cc(C)ccc3o2)cc1	none (no result: IP6K1 inh)
CC(C)NC(=O)N1CCC(N2CCN(Cc3ccc(F)cc3)C(=O)C2=O)CC1	none
CCCc1nc(C(=O)NCc2nc(C)cc(C(F)(F)F)n2)cs1	none
Cc1cc(-c2cnc(Nc3ccc(F)cc3)c3c2CCO3)ccn1	KDM5B inh 12.6µM
Cn1nnnc1-c1cccc(NCC(=O)NC2(C#N)CCCCC2)c1	none (no result: IP6K1 inh)
O=C(CCn1cncn1)N1CCC(c2cc(-c3ccccc3Cl)n[nH]2)CC1	none
CCOc1ccccc1-c1nc(-c2nnn3c2COC(c2ccc(OC)cc2)C3)no1 (stereo unspecified)	KDM5B inh 28.2µM
O=C(Nc1cc(-c2ccccc2)nn1C1CCS(=O)(=O)C1)c1ccco1 (stereo unspecified)	none (no result: IP6K1 inh)
O=C(Nc1ccc2c(c1)OCCO2)N1CCC(Cc2nc(C3CC3)n[nH]2)C1 (stereo unspecified)	none
Cc1cccc(C(=O)OCc2ccc(-c3ccccc3)cc2)n1	none (no result: IP6K1 inh)
O=C(c1cccc2[nH]ccc12)N1CC[C@@H]2COCCN(Cc3cccnc3)[C@@H]2C1	KDM5B inh 18µM
CN(CC(O)COc1cccc(CNCCc2ccc(F)cc2)c1)C1CCCCC1 (stereo unspecified)	none
COc1ccc(CC(=O)NC2CCCN(c3ccc4nnc(-c5ccccc5)n4n3)C2)cc1 (stereo unspecified)	none (no result: KDM5B inh)
CCc1noc(-c2ccn3c(CNC(=O)c4cc(Cl)ccc4F)nnc3c2)n1	KDM5B inh inconclusive
CSCCNC(=O)c1cc(Br)cn2ccnc12	KDM5B inh 35µM
O=C(NC(Cc1ccccc1)C(=O)N1CCN(c2ncccn2)CC1)c1ccccc1 (stereo unspecified)	none (no result: IP6K1 inh)
CC(=O)NCC(=O)N(c1ccc(C)cc1)C1(C(=O)Nc2ccc(C)cc2)CCCCC1	none (no result: IP6K1 inh)
CCOC(=O)c1nn(-c2ccc(Cl)cc2)c(C)cc1=O	none (no result: IP6K1 inh)
COc1ccc(CCNC(=O)c2ccc3nnc(-c4cc(C(F)(F)F)cc(C(F)(F)F)c4)n3c2)cc1	none (no result: KDM5B inh)
COc1ccccc1-c1c(C(F)(F)F)oc2cc(OCC#N)ccc2c1=O	none (no result: IP6K1 inh)
FC(F)(F)c1ccc(CN2CC[C@H](c3nc4ccc(C(F)(F)F)cc4[nH]3)C2)cc1	KDM5B inh inconclusive
COC[C@@H]1CN(c2cnccn2)C[C@H]1C(=O)NCc1ccco1	KDM5B inh 25µM
O=C(O)Cn1ccc2cc(OCCc3cccc(-c4cncnc4)c3)cnc21	KDM5B inh 28µM
CC(Nc1ccc([N+](=O)[O-])cn1)c1ccc(Cl)cc1 (stereo unspecified)	none (no result: IP6K1 inh)
N#Cc1cccc(CN2CCCC(c3nc4ccc(F)cc4c(=O)[nH]3)C2)c1 (stereo unspecified)	none
Cc1ccccc1-n1nc(-c2c(C)nc3scc(CC(=O)NC(C)C)n3c2=O)cc1C	KDM5B inh 28µM
O=c1c2nc(N3CCC(c4ccccc4)CC3)ccc2ncn1C1CC1	KDM5B inh 35µM
Cc1ccoc1-c1nc2ccncc2[nH]1	KDM5B inh 31.6µM!
COCc1nc2nccc(-c3ccc(Br)s3)n2n1	none
COc1cccc(-c2cc(C(=O)NC3CC3)c3cnn(C)c3n2)c1	none (no result: KDM5B inh)
COc1ccc(-c2nc3cc(C)ccc3cc2CN2CCCC(CO)C2)cc1OC (stereo unspecified)	none
COC(=O)c1cccc(NC(=O)CN(C)Cc2nc3ccccc3c(=O)[nH]2)c1	none (no result: IP6K1 inh)
Cc1ccncc1NC(=O)CC1=C2CCCCC2N(Cc2ccc(F)cc2)C1=O (stereo unspecified)	none (no result: KDM5B inh)
CC1CCCN(C(=O)c2cc(-c3ccccc3C(F)(F)F)nc3c2cnn3C)C1 (stereo unspecified)	none (no result: KDM5B inh)
O=C(NCc1ccc(-n2cccn2)cc1)c1cc(F)ccc1Br	none (no result: IP6K1 inh)
Cc1cccc(OCc2nc(C#N)c(NCc3cccnc3)o2)c1	none (no result: IP6K1 inh)
COc1ccc(-c2cc(N3CCCC(NC(=O)c4cccc(C)c4)C3)n[nH]2)cc1 (stereo unspecified)	none
COc1ccc(-c2nc3cc(C)ccc3cc2CN2CCCC(OC)C2)cc1 (stereo unspecified)	KDM5B inh 25.1µM
COc1cccc(-c2ccc(CN3CCCC(NC(=O)C(C)C)C3)cc2)c1 (stereo unspecified)	none (no result: KDM5B inh)
COc1ccc(F)cc1-c1ccc(CN2CCC(N[S+](C)(=O)[O-])C2)cc1 (stereo unspecified)	none (no result: KDM5B inh)
COc1ccc(NC(=O)c2ccc(Cn3ccn4nc5c(c4c3=O)CCCC5)cc2)cc1	none
CN(CCCC(=O)OC(C)(C)C)C(=O)c1ccccc1Cl	none (no result: IP6K1 inh)
Cc1ccc(CNC(=O)CCc2c[nH]c3ccccc23)s1	none (no result: IP6K1 inh)
FC(F)(F)c1cccc(Nc2ncc(-c3cccnc3)c3c2OCC3)c1	KDM5B inh 28µM
O=C(O)CCc1ccnc(N2CCCC2)c1	KDM5B inh inconclusive
CCN(Cc1nccn1C)C(=O)c1cc(-c2cnc(N)nc2)nc2c(C)cccc12	KDM5B inh 28µM
Cc1nn2c(c1-c1ccccc1[S+](C)(=O)[O-])N(CCC(C)C)CCC2	KDM5B inh 22µM

High-throughput results as filed in PubChem BioAssay.
